Assay results: PMC7862700, “An all-to-all approach to the identification of sequence-specific readers for epigenetic DNA modifications on cytosine”

Legend:
Test in all cases: DAPPL (digital affinity profiling via proximity ligation, sequencing); 10 mM Tris-HCl pH 7.5, 50 mM NaCl, 1 mM DTT, 4% glycerol, room temperature, 30 min; GST-TFs on glutathione beads, 16-mer random dsDNA library, 0.1% formaldehyde crosslink after washing; high values mean tight binding
Conditions in all cases: protein: recombinant; tags: N-terminal GST; dsDNA, one strand shown
FLI1 = target: T1, FLI1 (Homo sapiens, UniProt Q01543 1-452)
T1 sequence: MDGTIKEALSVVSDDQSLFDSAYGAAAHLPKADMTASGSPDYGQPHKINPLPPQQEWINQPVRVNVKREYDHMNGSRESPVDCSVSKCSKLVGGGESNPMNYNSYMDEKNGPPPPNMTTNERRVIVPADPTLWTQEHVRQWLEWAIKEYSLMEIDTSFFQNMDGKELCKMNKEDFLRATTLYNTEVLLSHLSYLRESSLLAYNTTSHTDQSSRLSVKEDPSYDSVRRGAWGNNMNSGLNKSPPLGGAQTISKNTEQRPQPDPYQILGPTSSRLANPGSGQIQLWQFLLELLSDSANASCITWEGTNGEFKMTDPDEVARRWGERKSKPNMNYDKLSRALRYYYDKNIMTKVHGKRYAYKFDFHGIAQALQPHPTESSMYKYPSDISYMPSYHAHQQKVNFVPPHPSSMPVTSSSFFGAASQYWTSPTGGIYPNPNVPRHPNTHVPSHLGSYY
Summary of the method: (§1)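 Pools were built from human transcription factors expressed in yeast as GST fusions, captured on glutathione beads and DNA-barcoded, along with a tag-only sample. Incubation with 200 nmole of a 16-mer random double-stranded DNA library lasted 30 min at room temperature in Tris/NaCl/DTT/glycerol buffer, and was followed by washing, 0.1% formaldehyde crosslinking, proximity ligation, PCR amplification and Illumina NextSeq500 sequencing. Binding signal is the quotient of each hexamer's read frequency for a factor and its frequency for the tag-only sample.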

ELK1 = target: T2, ELK1 (Homo sapiens, UniProt P19419 1-428)
T2 sequence: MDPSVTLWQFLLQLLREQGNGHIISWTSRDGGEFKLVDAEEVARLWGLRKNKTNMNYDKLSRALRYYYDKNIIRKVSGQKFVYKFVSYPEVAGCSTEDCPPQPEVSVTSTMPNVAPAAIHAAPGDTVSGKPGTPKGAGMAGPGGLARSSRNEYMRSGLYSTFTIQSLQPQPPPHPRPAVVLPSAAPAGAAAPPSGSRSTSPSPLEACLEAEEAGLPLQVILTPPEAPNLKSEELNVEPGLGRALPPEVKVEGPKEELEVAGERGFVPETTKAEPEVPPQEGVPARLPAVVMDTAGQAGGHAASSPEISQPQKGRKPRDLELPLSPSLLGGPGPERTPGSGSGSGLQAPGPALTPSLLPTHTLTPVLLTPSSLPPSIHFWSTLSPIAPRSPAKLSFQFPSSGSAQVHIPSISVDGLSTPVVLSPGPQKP
Summary of the method: as §1

ERG = target: T3, ERG (Homo sapiens, UniProt P11308 1-479)
T3 sequence: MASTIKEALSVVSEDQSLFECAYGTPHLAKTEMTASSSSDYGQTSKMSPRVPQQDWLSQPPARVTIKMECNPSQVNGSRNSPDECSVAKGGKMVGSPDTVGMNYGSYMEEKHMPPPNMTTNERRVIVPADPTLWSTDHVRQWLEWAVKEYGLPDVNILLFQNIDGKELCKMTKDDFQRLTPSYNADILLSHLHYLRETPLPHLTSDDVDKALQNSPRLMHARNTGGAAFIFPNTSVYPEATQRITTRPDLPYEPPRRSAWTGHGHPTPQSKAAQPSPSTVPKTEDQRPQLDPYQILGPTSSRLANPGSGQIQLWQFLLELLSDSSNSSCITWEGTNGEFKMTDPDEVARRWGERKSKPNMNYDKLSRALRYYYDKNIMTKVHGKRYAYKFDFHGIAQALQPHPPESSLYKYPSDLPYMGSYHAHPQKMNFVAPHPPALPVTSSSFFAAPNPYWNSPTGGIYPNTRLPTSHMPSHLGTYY
Summary of the method: as §1

ELF1 = ELF1 (Homo sapiens, UniProt P32519 1-619)
Summary of the method: as §1

EHF = target: T4, EHF (Homo sapiens, UniProt Q9NZC4 1-300)
T4 sequence: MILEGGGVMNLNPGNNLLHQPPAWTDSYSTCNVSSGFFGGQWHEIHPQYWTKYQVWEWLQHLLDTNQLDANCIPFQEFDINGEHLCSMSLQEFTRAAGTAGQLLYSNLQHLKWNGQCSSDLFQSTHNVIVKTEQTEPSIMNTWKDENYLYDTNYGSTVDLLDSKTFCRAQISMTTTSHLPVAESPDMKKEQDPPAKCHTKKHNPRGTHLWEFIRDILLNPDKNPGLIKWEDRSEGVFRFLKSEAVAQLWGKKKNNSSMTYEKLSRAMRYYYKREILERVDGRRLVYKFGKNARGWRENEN
Summary of the method: as §1

SPI1 = SPI1 (Homo sapiens, UniProt P17947 1-270)
Summary of the method: as §1

SPIB = SPIB (Homo sapiens, UniProt Q01892 1-262)
Summary of the method: as §1

ELK3 = target: T5, ELK3 (Homo sapiens, UniProt P41970 1-407)
T5 sequence: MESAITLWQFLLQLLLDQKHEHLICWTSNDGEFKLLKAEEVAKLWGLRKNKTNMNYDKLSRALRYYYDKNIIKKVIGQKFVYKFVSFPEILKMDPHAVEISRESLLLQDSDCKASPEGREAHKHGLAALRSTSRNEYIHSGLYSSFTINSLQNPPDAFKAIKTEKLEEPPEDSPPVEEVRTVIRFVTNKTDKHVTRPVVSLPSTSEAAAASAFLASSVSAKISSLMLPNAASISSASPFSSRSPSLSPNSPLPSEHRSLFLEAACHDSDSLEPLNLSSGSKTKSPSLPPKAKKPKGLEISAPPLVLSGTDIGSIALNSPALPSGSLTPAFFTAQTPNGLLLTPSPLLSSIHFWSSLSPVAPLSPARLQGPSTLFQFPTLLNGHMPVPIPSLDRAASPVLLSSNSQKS
Summary of the method: as §1

GABPA = target: T6, GABPA (Homo sapiens, UniProt Q06546 1-454)
T6 sequence: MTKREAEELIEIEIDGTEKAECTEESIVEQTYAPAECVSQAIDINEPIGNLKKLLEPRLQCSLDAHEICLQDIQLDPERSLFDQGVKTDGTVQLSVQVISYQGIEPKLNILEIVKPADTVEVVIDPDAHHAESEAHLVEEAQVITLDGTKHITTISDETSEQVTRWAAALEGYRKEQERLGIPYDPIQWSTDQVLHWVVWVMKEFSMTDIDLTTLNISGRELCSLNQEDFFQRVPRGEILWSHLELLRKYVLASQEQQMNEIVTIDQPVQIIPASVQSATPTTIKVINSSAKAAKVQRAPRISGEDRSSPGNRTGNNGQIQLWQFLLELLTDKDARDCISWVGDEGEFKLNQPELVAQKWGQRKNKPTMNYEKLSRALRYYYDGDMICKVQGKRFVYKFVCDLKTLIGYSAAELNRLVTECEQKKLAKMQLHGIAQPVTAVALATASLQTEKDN
Summary of the method: as §1

Chain of SPIB (Q01892 whole entry): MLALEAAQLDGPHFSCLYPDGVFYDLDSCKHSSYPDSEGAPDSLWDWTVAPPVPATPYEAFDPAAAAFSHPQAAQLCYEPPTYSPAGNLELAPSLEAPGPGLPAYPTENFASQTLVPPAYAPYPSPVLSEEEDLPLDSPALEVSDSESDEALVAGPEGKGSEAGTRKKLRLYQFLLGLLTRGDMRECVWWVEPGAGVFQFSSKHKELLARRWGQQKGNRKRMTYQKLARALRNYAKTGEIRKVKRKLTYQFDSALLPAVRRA
Chain of ELF1 (P32519 whole entry): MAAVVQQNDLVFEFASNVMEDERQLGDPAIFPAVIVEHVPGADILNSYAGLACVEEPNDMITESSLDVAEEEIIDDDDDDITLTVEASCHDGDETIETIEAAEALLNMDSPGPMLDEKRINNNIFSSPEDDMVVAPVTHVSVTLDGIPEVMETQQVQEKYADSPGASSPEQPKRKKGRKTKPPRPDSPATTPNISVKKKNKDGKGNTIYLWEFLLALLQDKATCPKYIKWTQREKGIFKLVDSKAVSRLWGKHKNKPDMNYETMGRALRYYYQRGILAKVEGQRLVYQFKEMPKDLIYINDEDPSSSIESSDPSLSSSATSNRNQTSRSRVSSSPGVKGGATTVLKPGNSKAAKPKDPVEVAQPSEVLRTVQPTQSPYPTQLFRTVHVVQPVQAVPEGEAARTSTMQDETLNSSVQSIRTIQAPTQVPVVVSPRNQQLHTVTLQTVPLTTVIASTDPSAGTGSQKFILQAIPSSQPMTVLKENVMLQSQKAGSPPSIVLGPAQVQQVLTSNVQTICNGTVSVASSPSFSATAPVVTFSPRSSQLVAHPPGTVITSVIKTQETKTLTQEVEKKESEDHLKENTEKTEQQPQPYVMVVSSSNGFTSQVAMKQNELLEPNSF

Sequence	binding signal (FLI1)	binding signal (ELK1)	binding signal (ERG)	binding signal (ELF1)	binding signal (EHF)	binding signal (SPI1)	binding signal (SPIB)	binding signal (ELK3)	binding signal (GABPA)
AGATGA	1.06 fold enrichment (6-mer frequency, TF over GST control)	1.13 fold enrichment (6-mer frequency, TF over GST control)	1.11 fold enrichment (6-mer frequency, TF over GST control)	1.14 fold enrichment (6-mer frequency, TF over GST control)	1.06 fold enrichment (6-mer frequency, TF over GST control)	1.07 fold enrichment (6-mer frequency, TF over GST control)	1.03 fold enrichment (6-mer frequency, TF over GST control)	1.14 fold enrichment (6-mer frequency, TF over GST control)	–
ACAGAT	1.02 fold enrichment (6-mer frequency, TF over GST control)	1.1 fold enrichment (6-mer frequency, TF over GST control)	1.07 fold enrichment (6-mer frequency, TF over GST control)	1.02 fold enrichment (6-mer frequency, TF over GST control)	1.03 fold enrichment (6-mer frequency, TF over GST control)	–	–	–	–
TGATCA	1.04 fold enrichment (6-mer frequency, TF over GST control)	1.05 fold enrichment (6-mer frequency, TF over GST control)	–	1.07 fold enrichment (6-mer frequency, TF over GST control)	1.08 fold enrichment (6-mer frequency, TF over GST control)	1.02 fold enrichment (6-mer frequency, TF over GST control)	–	1.18 fold enrichment (6-mer frequency, TF over GST control)	1.03 fold enrichment (6-mer frequency, TF over GST control)
TACAAG	1.06 fold enrichment (6-mer frequency, TF over GST control)	1.03 fold enrichment (6-mer frequency, TF over GST control)	1.04 fold enrichment (6-mer frequency, TF over GST control)	1.06 fold enrichment (6-mer frequency, TF over GST control)	1.09 fold enrichment (6-mer frequency, TF over GST control)	–	–	1.04 fold enrichment (6-mer frequency, TF over GST control)	–
GAATTA	1.09 fold enrichment (6-mer frequency, TF over GST control)	1.05 fold enrichment (6-mer frequency, TF over GST control)	1.01 fold enrichment (6-mer frequency, TF over GST control)	1.04 fold enrichment (6-mer frequency, TF over GST control)	1.12 fold enrichment (6-mer frequency, TF over GST control)	1.07 fold enrichment (6-mer frequency, TF over GST control)	1.02 fold enrichment (6-mer frequency, TF over GST control)	1.12 fold enrichment (6-mer frequency, TF over GST control)	–
TAGATC	1.05 fold enrichment (6-mer frequency, TF over GST control)	1.14 fold enrichment (6-mer frequency, TF over GST control)	1 fold enrichment (6-mer frequency, TF over GST control)	1.06 fold enrichment (6-mer frequency, TF over GST control)	1.04 fold enrichment (6-mer frequency, TF over GST control)	–	–	1.21 fold enrichment (6-mer frequency, TF over GST control)	–
CCGAAG	1.12 fold enrichment (6-mer frequency, TF over GST control)	1.09 fold enrichment (6-mer frequency, TF over GST control)	–	1 fold enrichment (6-mer frequency, TF over GST control)	1.03 fold enrichment (6-mer frequency, TF over GST control)	–	1.04 fold enrichment (6-mer frequency, TF over GST control)	1.03 fold enrichment (6-mer frequency, TF over GST control)	1.12 fold enrichment (6-mer frequency, TF over GST control)
CGAGTT	1.16 fold enrichment (6-mer frequency, TF over GST control)	1.1 fold enrichment (6-mer frequency, TF over GST control)	–	1.16 fold enrichment (6-mer frequency, TF over GST control)	1.04 fold enrichment (6-mer frequency, TF over GST control)	1.09 fold enrichment (6-mer frequency, TF over GST control)	1.07 fold enrichment (6-mer frequency, TF over GST control)	1.14 fold enrichment (6-mer frequency, TF over GST control)	1.02 fold enrichment (6-mer frequency, TF over GST control)
AAAGCC	1.05 fold enrichment (6-mer frequency, TF over GST control)	1.05 fold enrichment (6-mer frequency, TF over GST control)	–	1.08 fold enrichment (6-mer frequency, TF over GST control)	–	–	1 fold enrichment (6-mer frequency, TF over GST control)	–	1.04 fold enrichment (6-mer frequency, TF over GST control)
